Measurements from PubChem BioAssay AID1159580 (chemical genetic matrix, 2015).
Values joined by “and” are separate entries in the source; they are usually repeats but may differ in a detail not shown here. Identical values can stand only once. Out of some 5,500 compounds screened, about 2,000 (36%) were called active. Not shown: some 18% with an inconclusive outcome. No stated cut-off is given here; in the data, active means normalized growth mostly below about 0.91 (no sharp cut-off); inconclusive means no clear call, values can overlap the other calls; inactive means mostly above about 0.92. The list shows a part of the results.

Test: chemical genetic growth profiling, strain panel (AID 1159580);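 further: tested at 20 µM; growth read once vehicle control cultures reached saturation at 30 °C; 1 = growth at the plate median or of vehicle wells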
Details: S. cerevisiae deletion strains, growth OD

Measured: normalized growth

C[N+](C)(C)CC(=O)[O-]
inactive: locus YAL013W, strain DEP1, stronger effect = lower value 0.992 | locus YAL021C, strain ccr4, stronger effect = lower value 0.993 | locus YAL026C, strain drs2, stronger effect = lower value 0.983 | locus YAL030W, strain snc1, stronger effect = lower value 1 | locus YBL061C, strain skt5, stronger effect = lower value 0.978 | locus YBR009C, strain hhf1, stronger effect = lower value 1 | locus YBR021W, strain FUR4, stronger effect = lower value 1.16 | locus YBR023C, strain chs3, stronger effect = lower value 0.998 | locus YBR171W, strain sec66, stronger effect = lower value 0.981 | locus YBR229C, strain ROT2, stronger effect = lower value 0.993 | locus YBR231C, strain swc5, stronger effect = lower value 0.969 | locus YBR279W, strain paf1, stronger effect = lower value 0.997 | locus YCL011C, strain gbp2, stronger effect = lower value 0.982 | locus YCL016C, strain dcc1, stronger effect = lower value 1 | locus YCL029C, strain bik1, stronger effect = lower value 0.982 | locus YCL061C, strain MRC1, stronger effect = lower value 0.972 | locus YCL069W, strain vba3, stronger effect = lower value 0.997 | locus YCR088W, strain abp1, stronger effect = lower value 0.996 | locus YDL005C, strain med2, stronger effect = lower value 0.959 | locus YDL035C, strain GPR1, stronger effect = lower value 0.994 | locus YDL040C, strain nat1, stronger effect = lower value 0.988 | locus YDL074C, strain BRE1, stronger effect = lower value 0.949 | locus YDL101C, strain DUN1, stronger effect = lower value 0.998 | locus YDL134C, strain PPH21, stronger effect = lower value 1.01 | locus YDL185W, strain tfp1, stronger effect = lower value 0.95 | locus YDL192W, strain arf1, stronger effect = lower value 0.985 | locus YDR001C, strain nth1, stronger effect = lower value 0.957 | locus YDR069C, strain doa4, stronger effect = lower value 0.955 | locus YDR101C, strain arx1, stronger effect = lower value 0.969 | locus YDR137W, strain rgp1, stronger effect = lower value 1.02 | locus YDR150W, strain NUM1, stronger effect = lower value 0.981 | locus YDR159W, strain sac3, stronger effect = lower value 0.978 | locus YDR162C, strain NBP2, stronger effect = lower value 0.996 | locus YDR195W, strain ref2 0.974 | locus YDR297W, strain sur2, stronger effect = lower value 0.994 | locus YDR318W, strain mcm21, stronger effect = lower value 0.992 | locus YDR334W, strain swr1, stronger effect = lower value 0.939 | locus YDR335W, strain msn5, stronger effect = lower value 0.964 | locus YDR388W, stronger effect = lower value 0.997 | locus YDR392W, strain spt3, stronger effect = lower value 1 | locus YDR502C, strain sam2, stronger effect = lower value 0.986 | locus YEL003W, strain gim4, stronger effect = lower value 0.99 | locus YEL037C, strain rad23, stronger effect = lower value 0.989 | locus YEL061C, strain CIN8 (second series), stronger effect = lower value 0.992 | locus YEL061C, strain CIN8, stronger effect = lower value 0.996 | locus YER015W, strain faa2, stronger effect = lower value 0.993 | locus YER016W, strain bim1, stronger effect = lower value 1.02 | locus YER110C, stronger effect = lower value 0.985 | locus YER111C, strain swi4, stronger effect = lower value 0.992 | locus YER155C, strain BEM2 (second series), stronger effect = lower value 0.987 | locus YER155C, strain BEM2, stronger effect = lower value 0.996 | locus YER167W, strain BCK2, stronger effect = lower value 0.993 | locus YFR010W, strain ubp6, stronger effect = lower value 0.958 | locus YGL078C, strain dbp3, stronger effect = lower value 0.998 | locus YGL086W, strain mad1, stronger effect = lower value 1.01 | locus YGL167C, strain pmr1, stronger effect = lower value 0.978 | locus YGL173C, strain kem1, stronger effect = lower value 1 | locus YGL227W, strain vid30, stronger effect = lower value 0.968 | locus YGL240W, strain doc1, stronger effect = lower value 0.981 | locus YGL248W, strain PDE1, stronger effect = lower value 0.989 | locus YGL253W, strain hxk2, stronger effect = lower value 0.962 | locus YGR078C, strain PAC10, stronger effect = lower value 0.955 | locus YGR135W, strain pre9, stronger effect = lower value 0.984 | locus YGR229C, strain SMI1, stronger effect = lower value 0.979 | locus YGR252W, strain gcn5, stronger effect = lower value 1.19 | locus YHR013C, strain ard1, stronger effect = lower value 0.992 | locus YHR027C, strain rpn1, stronger effect = lower value 0.983 | locus YHR030C, strain SLT2, stronger effect = lower value 0.993 and 0.982 | locus YHR079C, strain IRE1 (second series), stronger effect = lower value 0.982 | locus YHR079C, strain IRE1, stronger effect = lower value 0.989 | locus YHR094C, strain hxt1, stronger effect = lower value 0.973 | locus YHR129C, strain ARP1, stronger effect = lower value 0.994 | locus YHR142W, strain chs7, stronger effect = lower value 0.963 | locus YHR200W, strain rpn10, stronger effect = lower value 0.978 | locus YIL066C, strain RNR3, stronger effect = lower value 0.983 | locus YIL073C, strain SPO22, stronger effect = lower value 0.94 | locus YIL125W, strain kgd1, stronger effect = lower value 0.988 | locus YIR030C, strain dcg1, stronger effect = lower value 0.994 | locus YJL092W, strain hpr5, stronger effect = lower value 0.989 | locus YJL095W, strain BCK1 (second series), stronger effect = lower value 0.979 | locus YJL095W, strain BCK1, stronger effect = lower value 0.987 and 0.995 | locus YJL115W, strain asf1, stronger effect = lower value 0.966 | locus YJL129C, strain trk1, stronger effect = lower value 0.958 | locus YJL134W, strain LCB3, stronger effect = lower value 1 | locus YJL154C, strain vps35, stronger effect = lower value 0.963 | locus YJL164C, strain tpk1, stronger effect = lower value 1.01 | locus YJL166W, strain qcr8, stronger effect = lower value 0.978 | locus YJL168C, strain set2, stronger effect = lower value 0.992 | locus YJL187C, strain SWE1 (second series), stronger effect = lower value 0.988 | locus YJL187C, strain SWE1, stronger effect = lower value 0.964 | locus YJR043C, strain POL32, stronger effect = lower value 0.998 | locus YJR066W, strain TOR1, stronger effect = lower value 0.948
